Data from PubChem BioAssay (NCI).
This is part of a sample that, as a whole, favours compounds with a hit. Of some 83,000 tested, about 20% had one in any assay.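 Note: values are percent growth. 100 is the growth of untreated cells, values between 100 and 0 indicate rising inhibition; between -100 and 0 indicates cell death.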 Values without a mark were called inactive. The source made the active and inactive calls. Rule for the calls: active = growth percent below 10; inactive = the rest.

Key:
Experiment in all cases: NCI-60 one-dose screen, 48 h (100 = growth as untreated, 0 = no growth, -100 = all killed)
Settings in all cases: 10 µM unless noted
HCT-15 colon = test system: HCT-15 colon
HT29 colon = test system: HT29 colon
SNB-75 CNS = test system: SNB-75 CNS
SNB-19 CNS = test system: SNB-19 CNS
U251 CNS = test system: U251 CNS
PC-3 prostate = test system: PC-3 prostate
SK-MEL-5 melanoma = test system: SK-MEL-5 melanoma
UACC-62 melanoma = test system: UACC-62 melanoma
LOX IMVI melanoma = test system: LOX IMVI melanoma
SK-MEL-28 melanoma = test system: SK-MEL-28 melanoma

Row | SMILES | growth (HCT-15 colon) | growth (HT29 colon) | growth (SNB-75 CNS) | growth (SNB-19 CNS) | growth (U251 CNS) | growth (PC-3 prostate) | growth (SK-MEL-5 melanoma) | growth (UACC-62 melanoma) | growth (LOX IMVI melanoma) | growth (SK-MEL-28 melanoma)
1 | c1cn2cc(-c3ccc4ncn(C5CCCCC5)c4c3)nc(-c3ccc4c(c3)ncn4C3CCCCC3)c2n1 | -11.5% (active) | -26.2% (active) | -89.6% (active) | 6.63% (active) | -83.3% (active) | -64.1% (active) | -89.4% (active) | -47.7% (active) | -87.4% (active) | -19.8% (active)
2 | Cc1ccccc1C1CC(=O)c2ccccc2C1C (stereo not given) | 96.9% | 100% | 85% | 94.5% | 88.5% | 99.4% | 105% | 87.4% | 100% | 107%
3 | COc1cc(/C=C/c2cc(/C=C/c3ccc(O)c(OC)c3)n(C(=O)Nc3ccc(F)c(Cl)c3)n2)ccc1O | 6.64% (active) | -33.6% (active) | -12.6% (active) | 4.42% (active) | -1.59% (active) | -14.3% (active) | -73.9% (active) | -37.4% (active) | -20.9% (active) | 7.89% (active)
4 | CCN1CCN(Cc2ccc(NC(=O)Nc3ccc(-n4ccc5c(NC(=O)c6ccccc6)nccc54)cc3)cc2C(F)(F)F)CC1 | -6.13% (active) | -35.3% (active) | -88.2% (active) | -14% (active) | -75.8% (active) | 54.6% | -97.6% (active) | 41.3% | -84.5% (active) | -96.7% (active)
5 | O=C(Nc1cccc(-n2ccc3c(NC(=O)c4ccccc4)nccc32)c1)c1ccc(N2CCOCC2)c(C(F)(F)F)c1 | 14.1% | 2.15% (active) | -12.5% (active) | 43.3% | 15.5% | 23.7% | -68.6% (active) | 40.1% | 9.86% (active) | 32.8%
6 | CCN(CC)CCNC(=O)n1cc(-c2ccncc2)c(-c2ccc(Cl)c(OC)c2)n1 | 96.1% | 59.4% | 64.7% | 93% | 90.3% | 88.2% | 94.1% | 72.5% | 92.3% | 90.2%
7 | N#CCCn1cnc2c(N)ncnc21 | 98.3% | 101% | 93.8% | 99.4% | 98.8% | 94.2% | 113% | 96.7% | 97.1% | 107%
8 | CCc1c(C)c2ccc(O)c(-c3cc(-c4ccccc4)c(C#N)c(=O)[nH]3)c2oc1=O | 96.5% | 125% | 52.7% | 108% | 100% | 107% | 94.7% | 77.3% | 93.1% | 107%
9 | CC1CCN(CCCCCOc2ccc3oc4ccc(Cl)cc4c(=O)c3c2)CC1 | -21.5% (active) | 1.54% (active) | 93.5% | 79.6% | 49.5% | 55.1% | 11.6% | -43.5% (active) | 7.78% (active) | 64.7%
10 | CCN(CC)CCNC(=O)n1cc(-c2ccncc2)c(-c2cc(Cl)cc(OC)c2)n1 | 86% | 31.3% | 48% | 76.5% | 75.4% | 79.8% | 84.8% | 70.3% | 78.7% | 91.3%
11 | COC(=O)[C@@H](Cc1c[nH]c2ccccc12)NC(=O)/C=C/c1ccccc1 | 13.7% | 85.5% | 15.3% | 46.4% | 14.2% | 18.7% | 31.4% | 44.1% | 38.3% | 44.3%
12 | O=c1c2cc(Cl)ccc2oc2ccc(OCCCCCN3CCCCC3)cc12 | -14.7% (active) | -27.9% (active) | 102% | 77.5% | 46% | 69.1% | -26.2% (active) | -52.7% (active) | -6.06% (active) | 12%
13 | Cc1ccc(C)c(NC(=O)c2sc3c(=O)[nH]cnc3c2C)c1 | 49.8% | 34.9% | 81.1% | 91.7% | 86.1% | 83.4% | 74.4% | 61.1% | 85% | 89.3%
14 | COc1ccc([C@H]2c3[nH]c4ccccc4c3C[C@H]3C(=O)N(CCCCCCC(=O)NO)CC(=O)N23)cc1 | 81% | 35% | -0.662% (active) | 48.5% | 30.4% | 11.9% | 12.4% | 9.81% (active) | 13.1% | 4.8% (active)
15 | O=C(CC(=O)C(F)(F)C(F)(F)C(F)(F)F)c1cc2ccccc2o1 | 108% | 103% | 92.2% | 107% | 97.5% | 91.1% | 106% | 104% | 92.4% | 105%
16 | CCN(CC)c1ccc(/C=N/NC(=O)c2ccc(S(C)(=O)=O)cc2)c(O)c1 | 28.5% | 21.8% | 55.2% | 32% | 20.6% | 49.2% | -2.99% (active) | -18.5% (active) | 9.68% (active) | 27.2%
17 | O=C1Nc2ccc(Cl)cc2/C1=C\c1c(-c2ccc(F)cc2)nc2ccccn12 | 21.4% | 0.999% (active) | -49.4% (active) | 41.6% | 23.2% | 18.8% | -28.4% (active) | 7.95% (active) | -30.1% (active) | 6.38% (active)
18 | N/C(=C\C(=O)n1nc(-c2ccccc2)cc1N)c1ccccc1 | 33.5% | 23.8% | 29.9% | 66.6% | 36.7% | 22.6% | 32.2% | 36.9% | 51.4% | 42.2%
19 | COc1ccccc1/C=C/C(=O)CCC(=O)O | 113% | 107% | 98.5% | 114% | 107% | 94.5% | 109% | 108% | 99.8% | 110%
20 | c1cc(C2CCCCC2)ccc1-c1cnc2nonc2n1 | 9.57% (active) | 3.11% (active) | 26.6% | 37.2% | 21.6% | 23.9% | 22.6% | 8.73% (active) | 2.13% (active) | 65.5%
21 | CCOC(=O)c1ccc2c(c1)[n+](=O)c(C(=O)c1ccc3ccccc3c1)c(C(F)(F)F)n2[O-] | -96.1% (active) | -97.4% (active) | -100% (active) | -85.5% (active) | -100% (active) | -99.2% (active) | -100% (active) | -97.2% (active) | -97.5% (active) | -96.3% (active)
22 | Cc1ccccc1Nc1n[nH]c(Cc2ccccc2)n1 | 108% | 79.1% | 93.9% | 97.6% | 94.3% | 86.5% | 93.9% | 98.4% | 95.5% | 113%
23 | COc1ccc(-c2nc(SCCC(C)C)nc(Nc3ccc(C(=O)O)cc3)c2C#N)cc1 | 60.6% | 84% | 92.2% | 88.8% | 81.5% | 58.4% | 73.9% | 86.8% | 82.6% | 89.7%
24 | CCCCCCCCN=C(NCCCCCCCC)SCc1cccc2ccccc12 | -78.1% (active) | -24.4% (active) | -88.4% (active) | -88.4% (active) | -98.7% (active) | -93.2% (active) | -95.3% (active) | -82.2% (active) | -96% (active) | -87.8% (active)
25 | O=C(C(=O)N1CCCC1)c1cn(CCCn2cc(C(=O)C(=O)N3CCCC3)c3cc(Br)ccc32)c2ccc(Br)cc12 | 84.6% | 79.3% | 46.3% | 85.5% | 36.6% | 66.5% | 90.8% | 85.1% | 57.9% | 79.8%
26 | C=CCCCCOc1cccc(/C=C2\N=C3SCCCN3C2=O)c1 | 90% | 90.1% | 91.1% | 99.9% | 92.7% | 95.3% | 99% | 87.6% | 88.7% | 108%
27 | CC(=O)C1CCC2C3CC(C)=C4CC(O)CCC4(C)C3CCC12C (stereo not given) | 100% | 96.4% | 100% | 97.5% | 97.5% | 88.2% | 99.4% | 91.6% | 92.1% | 105%
28 | OC(COCc1ccccc1)COCc1ccccc1 | 109% | 106% | 90.8% | 111% | 96.1% | 111% | 111% | 103% | 101% | 113%
